Screening data (PubChem)
This is one part of a sample in which hits are shown more often than they occur.
CBX7 AlphaScr: CBX7 chromodomain binding inhibitors, primary screen, biochemical, AlphaScreen | 1.1% of 66,000 active | AID 1224903, 2016 | normalised signal (fraction of DMSO) (concentration not given with the values) | AlphaScreen His6-CBX7 / biotin-H3K27me3 peptide binding; hits give low values | Chromobox protein homolog 7 (Homo sapiens), O95931; in the data active means normalised signal below about 0.5
Target sequence (O95931 whole entry, looked up): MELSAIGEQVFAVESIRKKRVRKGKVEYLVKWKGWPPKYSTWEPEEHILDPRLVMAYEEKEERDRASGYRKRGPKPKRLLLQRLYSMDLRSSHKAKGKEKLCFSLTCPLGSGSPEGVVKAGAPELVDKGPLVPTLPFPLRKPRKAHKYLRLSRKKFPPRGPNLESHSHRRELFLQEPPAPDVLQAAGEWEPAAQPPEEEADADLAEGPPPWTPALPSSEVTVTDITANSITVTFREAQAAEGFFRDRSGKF
Each line names hits and unclear results; the compound was inactive in the other large screens; ! = not confirmed by another sample.

CC1CC(C)CN(C(=O)c2cc(-c3ccccn3)nc3ccc(S(=O)(=O)N4CCOCC4)cc23)C1 (stereo unspecified)	none
COc1ccc(Nc2nc(-c3sc(N)nc3C)cs2)cc1	CBX7 AlphaScr 0.31
COc1ccc(Cl)cc1NC(=O)c1c(NCc2cccs2)sc2c1CCCC2	none
COc1ccc(NC(=O)[C@H](CCS(C)(=O)=O)N2Cc3ccccc3C2=O)cc1OC	none
CCOc1ccc(NC(=O)c2c(NCc3cccs3)sc3c2CCCCC3)cc1	CBX7 AlphaScr 0.442
CCC1CCCCN1S(=O)(=O)c1ccc(C(=O)Nc2nnc(-c3ccc(Cl)s3)o2)cc1 (stereo unspecified)	CBX7 AlphaScr 0.383
O=C1CC(c2ccc(Cl)c(Cl)c2)c2ccc3ccccc3c2N1 (stereo unspecified)	none
COc1ccc(NC(=O)c2cc(-c3ccccc3OC)on2)cc1OC	none
COc1ccc(OC)c(NC(=O)c2c(NCc3cccs3)sc3c2CCC3)c1	none
CCCN1CCCc2cc(CN(CCCOC)C(=O)Nc3ccc(C)c(C)c3)ccc21	none
COc1ccc(Cl)cc1NC(=O)c1cc(-c2ccc(OC)c(OC)c2)on1	none
O=C(Nc1ccc(S(=O)(=O)Nc2cnc3ccccc3n2)cc1)c1cccnc1	none
COc1ccc(-n2nc3c(c2NC(=O)c2cc(C)cc(C)c2)CS(=O)(=O)C3)cc1	none
CCCN(CCC)S(=O)(=O)c1ccc(C(=O)Nc2nnc(C3CC3)o2)cc1	none
Cc1cccn2c(Nc3ccc4c(c3)OCCO4)c(-c3ccsc3)nc12	none
CCc1ccc2oc(-c3ccc(NC(=O)c4ccccc4)cc3)nc2c1	none
Cc1cc(C)nc(Nc2ncc(O)n2-c2cccc(Cl)c2)n1	none
CC(C)n1cnc2cc(NCc3nc4ccccc4n3C)ccc21	none
COc1ccc(Cl)cc1Nc1nc(-c2c(C)nc3sccn23)cs1	none
O=c1[nH]c2ccccc2nc1Cc1cccc(F)c1	none
c1cncc(-c2nc3ccccc3[nH]2)c1	none
O=c1cc(C(F)(F)F)oc2ccc(Cl)cc12	none
CCCc1cc(C(=O)Nc2c(F)cc(F)cc2Br)no1	none
CCN(CC)C(=O)Cn1cnc2sc(C(=O)Nc3ccc(C)cc3)c(C)c2c1=O	none
Cc1ccc2nc(NS(=O)(=O)c3ccc(Cl)cc3)c(Nc3cccc(F)c3)nc2c1	none
O=C(NC1CCCCCC1)C1(S(=O)(=O)c2ccc(Cl)cc2)CC1	none
O=C(CC(Sc1cccc2cccnc12)c1ccc(F)cc1)c1cccs1 (stereo unspecified)	CBX7 AlphaScr 0.00632
COc1ccccc1-c1c(C)nn2c(NCc3ccccn3)cc(C)nc12	CBX7 AlphaScr 0.39
COc1cccc(NC(=O)CSc2nc3nc(C)c(Cc4ccc(C)cc4)c(C)n3n2)c1	none
Cc1ccn2c(Nc3ccc4c(c3)OCO4)c(-c3ccccn3)nc2c1	CBX7 AlphaScr 0.034
COc1ccccc1Cc1noc(-c2ccc(C(C)(C)C)cc2)n1	none
N#Cc1nc(COc2ccc(Cl)cc2)oc1NCc1cccnc1	none
CCc1ccc(-c2nc(CN3CCC(C(=O)NCCCN4CCOCC4)CC3)c(C)o2)cc1	none
Cc1ccc2nc(-c3cccnc3)c(Nc3ccc4c(c3)OCCO4)n2c1	none
COc1ccc(NC(=O)[C@H](Cc2ccccc2)N2Cc3ccccc3C2=O)cc1Cl	CBX7 AlphaScr 0.31
Cc1ccc(OCC(=O)Nc2ncc(Cc3cccc(Cl)c3)s2)cc1	none
Cc1ccc(-c2noc(CCC(=O)Nc3ccc(C)c(F)c3)n2)cc1	none
CCc1nnc(NC(=O)c2ccc(S(=O)(=O)N3CC(C)CC(C)C3)cc2)o1 (stereo unspecified)	none
CC(C)n1cnc2cc(NCc3ccc(Cl)cc3)ccc21	CBX7 AlphaScr 0.4
COc1ccc(-c2cc3nc(C)c(CCC(=O)NCCc4ccccc4)c(C)n3n2)c(OC)c1	none
O=C(O)c1ccc2c(c1)C(=O)N(c1ccccn1)C2=O	none
CC(=O)Nc1ccc(Nc2nc(-c3sc(NC(=O)c4ccccc4)nc3C)cs2)cc1	none
O=C(c1cccc(Cl)c1)N1CCN(c2ccc3nnc(-c4ccc(F)cc4)n3n2)CC1	none
Cc1cc(C)cc(NC(=O)CCCC2=NS(=O)(=O)c3ccccc3N2)c1	none
Cc1ccc(Nc2c(-c3ccccn3)nc3ccc(C)cn23)cc1	CBX7 AlphaScr 0.084
O=C(Nc1nnc(-c2ccc(F)cc2)o1)c1ccc(S(=O)(=O)N2CCCC2)cc1	CBX7 AlphaScr 0.013
COc1ccc(NCC(O)Cn2c(C)c(C)c3ccccc32)c(OC)c1 (stereo unspecified)	none
COC(=O)c1c[nH]n2c(NC3CCC(C)CC3)c(-c3ccc(Cl)cc3)nc12 (stereo unspecified)	CBX7 AlphaScr 0.33
COc1ccccc1-c1c(C)nn2c(NCc3cccnc3)cc(C)nc12	none
Cc1cccc(OCCn2c(C)nc3ccccc32)c1	none
Cc1ccc(-c2noc(CCC(=O)NC(C)CCc3ccccc3)n2)cc1 (stereo unspecified)	none
CCOc1ccc(-n2nc(C(=O)Nc3ccc(C(F)(F)F)cc3)c3ccccc3c2=O)cc1	none
CCN(Cc1ccccc1)S(=O)(=O)c1ccc(C(=O)Nc2nnc(C3CC3)o2)cc1	none
CCOc1ccc(S(=O)(=O)Nc2ccc(-c3csc(-c4ccccc4)n3)cc2)cc1	none
COc1ccccc1Oc1cc([N+](=O)[O-])cc2c1C(=O)Nc1ccccc1O2	none
O=C(Nc1nnc(-c2ccc(Cl)s2)o1)c1ccc(S(=O)(=O)N2CCOCC2)cc1	CBX7 AlphaScr 0.00635
CCc1ccc(NC(=O)c2ccc(CNc3c(N4CCC(C)CC4)c(=O)c3=O)cc2)cc1	none
CCOc1cccc(C(=O)Nc2nnc(C3CCCCC3)s2)c1	none
CC(C)n1cnc2cc(NCc3ccc(Br)cc3)ccc21	CBX7 AlphaScr 0.38
COCCN(CCOC)S(=O)(=O)c1ccc(C(=O)Nc2nc(-c3ccncc3)cs2)cc1	none
CC1CCC(NC(=O)CN2C(=O)COc3ccc(S(=O)(=O)N4CCOCC4)cc32)CC1 (stereo unspecified)	none
O=c1c2c(nc3n1CC(O)CS3)-c1ccccc1CC21CCCCC1 (stereo unspecified)	none
COc1ccc(-c2nnc(NC(=O)c3ccc(S(=O)(=O)N4CCCC(C)C4)cc3)o2)cc1 (stereo unspecified)	none
Cc1ccc2nc(-c3c[nH]c4ccccc34)c(Nc3ccc(F)cc3)n2c1	none
CCOc1ccc(Nc2nc(-c3sc(NC(=O)c4ccccc4)nc3C)cs2)cc1	CBX7 AlphaScr 0.42
CC1CCC(NC(=O)CN2C(=O)COc3ccc(S(=O)(=O)N4CCCCCC4)cc32)CC1 (stereo unspecified)	none
COc1ccc(C2c3c(-c4ccccc4)n[nH]c3C(=O)N2c2ccccc2)cc1 (stereo unspecified)	CBX7 AlphaScr 0.381
CC(C)(CC(=O)N1CCN(c2cccc(Cl)c2)CC1)CC1=NS(=O)(=O)c2ccccc2N1	none
COC(=O)c1c[nH]n2c(=O)c(Cc3cccc(Cl)c3)c(C)nc12	none
COc1ccc(CC(=O)N2CC(=O)Nc3ccc(F)cc3C2c2ccc(F)cc2)cc1OC (stereo unspecified)	none
CC1CCCN(S(=O)(=O)c2ccc(C(=O)Nc3nnc(-c4ccccc4Cl)o3)cc2)C1 (stereo unspecified)	CBX7 AlphaScr 0.0102
COCc1nnc(NC(=O)c2ccc(S(=O)(=O)N3CCCCCC3)cc2)o1	CBX7 AlphaScr 0.0663
Cc1cc(N2CCN(C)CC2)nc2ccc(NC(=O)CCC(=O)NCc3ccccn3)cc12	none
O=S(=O)(c1ccccc1)c1nc(-c2ccccc2F)oc1N1CCCCC1	CBX7 AlphaScr 0.49
O=C(Nc1ccc2oc(-c3ccncc3)nc2c1)c1ccc(-c2ccc(F)cc2)o1	CBX7 AlphaScr 0.41
CC1CCCN(S(=O)(=O)c2ccc3[nH]c(=O)cc(C(=O)NCCCN4CCCCC4C)c3c2)C1 (stereo unspecified)	none
O=C(Nc1ccc(Br)cc1)C1CC(=O)N(c2ccc(F)cc2)C1 (stereo unspecified)	none
O=C(Nc1cccc(Cl)c1)c1cc(-c2cccc(Cl)c2)on1	none
CCC(=O)NCCc1nc2ccccc2n1Cc1c(F)cccc1Cl	none
CC(C)N(Cc1nc(-c2ccccc2)no1)C(=O)c1ccc(F)cc1	none
COC(=O)c1cccc(NC(=O)COc2ccccc2C(C)(C)C)c1	none
CCc1nnc(NC(=O)c2ccc(S(=O)(=O)N3CCCc4ccccc43)cc2)o1	CBX7 AlphaScr 0.0473
